Results on 23 molecules are retold here after PubChem BioAssay (NCATS).

Records with an inconclusive call do not appear. A number with no mark means an inactive call. The call rests on the fitted dose curve; in most records, active means well fitted inhibition curve with a large enough effect; inconclusive means small, poorly fitted or top-dose-only effect; inactive means flat fitted curve, though single readings scatter.
On the % scale 0 is the no-effect control and ±100 the full control effect.

This assay relates to HaCat. The assay can be described thus: Cytotoxic Profiling of Annotated Libraries Using Quantitative High-Throughput Screening (AID 1296008). Further: nearly all actives have a fitted effect of over 60% in size. To be noted: Five cell lines viability, CellTiter-Glo ATP luminescence, 48-72 h; max response: stronger effect = lower value. In outline:
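Cells exposed to compounds for 48 or 72 hr at 37 degrees Celsius. Viability read as ATP-coupled luminescence with CellTiter-Glo after 10 min at room temperature.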
For `NS(=O)(=O)c1ccc(N2N=C(c3ccccc3)CC2c2ccccc2)cc1` (stereo not drawn), the max response is 4.65%.

In the case of `Cc1nc(N2CCN(C(=O)c3ccco3)CC2)c2c3c(sc2n1)CCCC3`, the max response was 1.01%.

Consider `CCC(C)c1ccc(NC(=O)Cn2cnc3c2c(=O)n(C)c(=O)n3C)cc1` (stereo not drawn), for which the max response is -17.7%.

Turning to `Cn1ncnc1[C@@H]1c2n[nH]c(=O)c3cc(F)cc(c23)N[C@H]1c1ccc(F)cc1`, the max response was -18%.

As for `COC(=O)CC[C@@H](C)C1CCC2C3CCC4C[C@H](OC(C)=O)CCC4(C)C3C[C@H](O)C21C` (stereo partly drawn), the max response was -5.91%.

Regarding `O=C(c1ccc(F)cc1)N1CCCC(c2nc(-c3ccc(F)cc3)no2)C1` (stereo not drawn), the max response is -5.25%.

For the molecule `Cc1cn2c(n1)Cc1ccc(Cl)cc1C(c1ccc(N)cc1)=N2`, the max response was 1.21%.

On to `C[C@@H]1O[C@@H](O[C@H]2[C@H](OC(=O)[C@]34CCC(C)(C)C[C@H]3C3=CCC5[C@@]6(C)C[C@H](O)[C@H](O[C@@H]7O[C@H](C(=O)O)[C@@H](O)[C@H](O)[C@H]7O)[C@@](C)(CO)C6[C@H](O)C[C@@]5(C)[C@]3(C)C[C@H]4O)O[C@@H](CO)[C@@H]2O)[C@H](O)[C@H](O)[C@H]1O[C@@H]1OC[C@@H](O)[C@H](O[C@H]2OC[C@](O)(CO)[C@H]2O)[C@H]1O` (stereo partly drawn), for which the max response was -2%.

Turning to `CCc1c(Cl)c(O)c(Cl)c(O)c1C(=O)O[C@H]1[C@H](O)[C@H](OC)[C@H](OC/C2=C\C=C\C[C@H](O)/C(C)=C\[C@H](CC)[C@@H](O[C@@H]3OC(C)(C)[C@@H](OC(=O)C(C)C)[C@H](O)[C@@H]3O)/C(C)=C/C(C)=C/C[C@@H]([C@@H](C)O)OC2=O)O[C@@H]1C`, the max response was -22.3%.

Turning to `C/C=C/C=C/C=C/C(=O)O[C@@H]1C=C(CO)C(O)(C(=O)OC)[C@@]2(C)CCCC(C)(C)C12` (stereo partly drawn), the max response was 2.7%.

As for `COCCCNC(=O)c1ccc(Cn2c(=O)c3ccccc3n(Cc3ccc(C(C)C)cc3)c2=O)cc1`, the max response was 1.44%.

On to `C=CC(C)(O)CC/C=C(\C)C(=O)OC1C(O)C(CO)OC(OC(=O)C23CCC(C)(C)CC2C2=CCC4C5(C)CCC(OC6OC(COC7OCC(OC(C)=O)C(O)C7OC7OC(COC(C)=O)C(O)C(O)C7OC(C)=O)C(O)C(O)C6OC6OCC(O)C(O)C6O)C(C)(C)C5CCC4(C)C2(C)C(O)C3O)C1OC1OCC(OC2OCC(O)C(OC3OCC(O)C(O)C3O)C2O)C(O)C1O` (stereo not drawn), for which the max response was -18.3%.

In the case of `C[C@@H]1O[C@@H](O[C@H]2[C@H](O[C@H]3CC[C@@]4(C)C(CC[C@]5(C)C4C=C[C@]46OC[C@@]7(CCC(C)(C)C[C@H]74)[C@@H](O[C@@H]4O[C@@H](C)[C@H](O)[C@@H](O)[C@H]4O)C[C@]65C)[C@]3(C)CO)O[C@H](CO)[C@@H](O)[C@@H]2O[C@@H]2O[C@H](CO)[C@@H](O)[C@H](O)[C@H]2O)[C@H](O)[C@H](O)[C@H]1O` (stereo partly drawn), the max response was -9.32%.

Take `O=C(Nc1ccc(N2C(=O)[C@@H]3[C@H](C2=O)[C@@H]2C=C[C@H]3C2)c(Cl)c1)c1ccccn1`: the max response was -18.9%.

As to `Cc1c(C2=CCN(C(=O)N(C)C(C)C)CC2)nnn1-c1cccnc1F`, the max response is 3%.

Consider `CNC(=O)c1ccc2c(c1)CCO[C@H]2CCN1CCN(c2ccc(OC)cc2)CC1`, for which the max response is -0.835%.

As for `CCCc1cc(C)n(C)c(=O)c1CN(C)C(=O)c1cc(-c2ccc(N3CCN(C(C)C)CC3)nc2)cc2c1cnn2C(C)C`, the max response was 1.32%.

Take `Cn1c(SCC(=O)N2CCC[C@H]2C(=O)Nc2ccccc2-c2ccccc2)nc2ccccc21`: the max response is -3.91%.

Turning to `COc1cc(/C=N\NC(=O)c2ccc3c(c2)OCO3)ccc1OCc1ccccc1`, the max response is -3.21%.

As to `CC(=O)OC1C(OC(=O)c2ccccc2)C2C(C)(C)CCC(OC(C)=O)C2(C)C23CCC(C)(C2)C(=O)CC13` (stereo not drawn), the max response was -16.6%.

Consider `CC1(CO)CC(O)[C@]2(C(=O)O)CCC34CC3(C=CC3[C@]5(C)C(CC[C@]34C)C(C)(CO)[C@@H](O)[C@H](O)[C@@H]5O)C2C1` (stereo partly drawn), for which the max response was -0.72%.

As for `Cc1ccc(S(=O)(=O)NCc2ccc(C(=O)NCCN(Cc3ccccc3)C(C)C)cc2)cc1`, the max response was -19.3%.

On to `CC(=O)O[C@H]1C[C@@](O)(C(C)C)[C@@H]2[C@@H](OC(=O)c3ccc(O)cc3)CC(C)=CC[C@@]12C`, for which the max response was -1.16%.
